Holding throughout (type): functional
The test system of test [1] is Plasmodium falciparum. The test is described as follows: GSK_TCMDC: Inhibition of Plasmodium falciparum 3D7 in whole red blood cells, using parasite LDH activity as an index of growth. Test compounds present at 2uM.
Test [2] relates to Plasmodium falciparum. As to the kind of experiment: GSK_TCMDC: Inhibition of Plasmodium falciparum Dd2 in whole red blood cells, using parasite LDH activity as an index of growth. Test compounds present at 2uM.
The subject of test [3] is HepG2. The test is described as follows: GSK_TCMDC: Percent inhibition of human HepG2 cell line. Test compounds present at 10uM.

For orientation: Inhibition means the percentage by which the read-out fell short of the control. Low readings indicate little suppression, high ones strong suppression. In the case of `O=C(O)C(F)(F)F.O=C1CCCN1CCCNCc1ccc(-c2ccc(-c3nc4cc(C(F)(F)F)ccc4[nH]3)s2)cc1`, the Inhibition came to 100% in test [1], 96% in test [2] and 9% in test [3].

In the case of `Cc1ccc(C)c2sc(N(CCCn3ccnc3)C(=O)C=Cc3cccs3)nc12.Cl`, the Inhibition is 100% in test [1], 93% in test [2] and 20% in test [3].

`COc1cc(Nc2nccc(N3CCC(NS(=O)(=O)c4ccc(NC(C)=O)cc4)CC3)n2)cc(OC)c1OC`: the Inhibition in test [1] is reported as 91%; in test [2] it was 42%; in test [3] it was 0%.

Turning to `CCCCCCOc1ccc(C(=O)NCCCC2CCCN(CCCCCNC(=O)C=Cc3ccc(Cl)c(Cl)c3)C2)cc1` (centres undefined), the Inhibition is reported as 96% in test [1], 12% in test [2] and 20% in test [3].

Take `C=C[C@]1(C)C[C@@H](OC(=O)NC(=O)CCCS(=O)(=O)c2nnc(C)s2)[C@]2(C)[C@H](C)CC[C@]3(CCC(=O)[C@H]32)[C@@H](C)[C@@H]1O`: the Inhibition in test [1] is 94%; in test [2] it was 97%; in test [3], 0%.

On to `N#Cc1cccc(Nc2nccc(NCC(O)c3cccc(C(F)(F)F)c3)n2)c1` (centres undefined), for which the Inhibition in test [1] amounted to 99%; in test [2], 84%; in test [3] it was 4%.

For `COc1ccc(CCNCC(O)c2cccc(Br)c2)c(Cl)c1OC.Cl` (centres undefined), the Inhibition is recorded as 87% in test [1], 70% in test [2] and 18% in test [3].

`CC(C)(C)CCOC(=O)N1CCc2c(cc(O)c(O)c2Cl)C(c2ccc(O)cc2)C1` (centres undefined): the Inhibition amounted to 97% in test [1], 95% in test [2] and 2% in test [3].

As to `CN(C)c1ccc(CN2CCCC(CNC(=O)c3ccc(-c4cccc(C(F)(F)F)c4)s3)C2)cc1.O=C(O)C(F)(F)F` (centres undefined), the Inhibition in test [1] stood at 89%; in test [2], 37%; in test [3], 32%.

Take `COc1ccc(NC(=O)NCC2CCCN(CCCCCNC(=O)/C=C/c3ccc(Cl)c(Cl)c3)C2)c(OC)c1` (centres undefined): the Inhibition amounted to 95% in test [1], 0% in test [2] and 8% in test [3].

As for `O=C(Nc1cc(Cl)cc(Cl)c1)N[C@H]1CCN(CCCCCNC(=O)C2CC2c2ccc(Cl)c(Cl)c2)C1` (some centres undefined), the Inhibition in test [1] was found to be 99%; in test [2] it was 0%; in test [3], 49%.

Take `Cl.O=c1cc(NCCCNCc2sc(Br)nc2Br)[nH]c2ccccc12`: the results for the Inhibition in test [1], in test [2] and in test [3] were 92%, 44% and 1%, respectively.

With `CC1CN(c2cnn(Cc3ccc(NC(=O)Nc4cccc(C(F)(F)F)c4)cc3)c(=O)c2Cl)CC(C)N1.O=C(O)C(F)(F)F` (centres undefined), the values for the Inhibition in test [1], in test [2] and in test [3] were 86%, 31% and 0%, respectively.

As for `CS(=O)(=O)Nc1cccc(-c2cnc3[nH]cc(-c4ccc(C(=O)O)c(F)c4)c3c2)c1`, the Inhibition in test [1] is reported as 99%; in test [2] it was 76%; in test [3], 27%.

Regarding `CCNC(C)(C)CN(Cc1ccc(-c2ccc(C(F)(F)F)cc2)cc1)C(=O)Cn1c(CCc2cccc(F)c2F)nc(=O)c2ccccc21.O=C(O)C(O)C(O)C(=O)O`, the Inhibition in test [1] is reported as 97%; in test [2], 70%; in test [3], 47%.

For the compound `O=C(c1ccc(F)c2ccccc12)N1CCc2cc3nccc(N4CCN5CCC[C@H]5C4)c3cc21`, the Inhibition in test [1] stood at 90%; in test [2] it was 54%; in test [3] it was 0%.

For `O=C(Nc1cccc(CN2CCCN(Cc3ccsc3)CC2)c1)c1ccc(Cl)c(Cl)c1.O=C(O)C(F)(F)F`, the Inhibition is on record as 98% in test [1], 20% in test [2] and 36% in test [3].

On to `Cc1ccc(Nc2cc(C)nn2-c2nc(C)cc(O)n2)cc1`, for which the Inhibition in test [1] was determined as 97%; in test [2], 95%; in test [3] it was 54%.

As to `CCNC(=O)c1ccc2c(c1)c(C)c(C)n2Cc1ccc(F)cc1`, the results for the Inhibition in test [1], in test [2] and in test [3] were 93%, 91% and 25%, respectively.

For the compound `CCN(CCCN1CCCCC1)c1cc(C)nc(Nc2cccc(C(F)(F)F)c2)n1.O=C(O)C(F)(F)F`, the Inhibition in test [1] was determined as 100%; in test [2], 88%; in test [3], 25%.

For the compound `COc1cccc(-c2ccc(C(=O)NC3CCN(Cc4ccc(N(C)C)cc4)CC3)s2)c1.O=C(O)C(F)(F)F`, the results for the Inhibition in test [1], in test [2] and in test [3] were 81%, 20% and 8%, respectively.

`O=C(Nc1cccc(-c2ccc(-c3nc4cc(F)ccc4[nH]3)cc2)c1)c1csnn1`: the Inhibition was determined as 94% in test [1], 31% in test [2] and 22% in test [3].

For `COc1ccc2c(=NN=Cc3ccc(F)cc3)cc(C)[nH]c2c1`, the Inhibition is 100% in test [1], 99% in test [2] and 4% in test [3].

Regarding `COc1ccc(CCNCCCCCCNCCc2cccc([N+](=O)[O-])c2)cc1OC.Cl`, the Inhibition amounted to 93% in test [1], 0% in test [2] and 13% in test [3].

On to `CC(=O)Nc1ccc(S(=O)(=O)Nc2ccc(Nc3nc(C)cc(N4CCCCC4)n3)cc2)cc1`, for which the Inhibition in test [1] is 89%; in test [2], 54%; in test [3], 23%.

For the compound `Cl.c1ccc(Oc2ccc(Nc3ccnc(Nc4ccc5cn[nH]c5c4)n3)cc2)cc1`, the Inhibition in test [1] is given as 94%; in test [2], 33%; in test [3], 6%.

Turning to `COC(=O)c1cccc(CNCc2cccc(-c3cccc(-c4nc5ccccc5[nH]4)c3)c2)c1.O=C(O)C(F)(F)F`, the results for the Inhibition in test [1], in test [2] and in test [3] were 95%, 58% and 3%, respectively.

On to `COc1ccccc1CCNc1nc(C)cc(N[C@@H](Cc2ccccc2)C(=O)NCCOc2ccccc2)n1.O=C(O)C(F)(F)F`, for which the figures for the Inhibition in test [1], in test [2] and in test [3] were 100%, 76% and 20%, respectively.

For the origin of these results see ChEMBL document CHEMBL1157539, “Thousands of chemical starting points for antimalarial lead identification” (Nature, 2010).
